# TbPYK inhibitor – qHTS of Trypanosoma Brucei Inhibitors; pyruvate kinase (Trypanosoma brucei), Q57TT1; TbPYK enzyme, Kinase-Glo Plus ATP luminescence, 45 min; Potency, µM (doses to about 76.8 µM), most hits filed as inhibitors; 410,000 tested, 0.12% active; AID 624173, 2012; note: nearly all actives have a fitted effect of over 50% in size
#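 Activity of T. brucei pyruvate kinase was followed by Kinase-Glo Plus luminescence after the enzyme reacted 45 min at room temperature with 130 uM ADP (final) and substrate. Test compounds were added before ADP at multiple concentrations.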
# Giardia FBPA inh – qHTS Assay for Inhibitors of Fructose-1,6-bisphosphate Aldolase from Giardia Lamblia | 290,000 tested, 0.71% active | Potency, µM (doses to about 59.6 µM), most hits filed as inhibitors | AID 2451, 2010 | purified Giardia FBPA | A8B2U2; note: nearly all actives have a fitted effect of over 55% in size
# Target sequence (A8B2U2 whole entry, looked up): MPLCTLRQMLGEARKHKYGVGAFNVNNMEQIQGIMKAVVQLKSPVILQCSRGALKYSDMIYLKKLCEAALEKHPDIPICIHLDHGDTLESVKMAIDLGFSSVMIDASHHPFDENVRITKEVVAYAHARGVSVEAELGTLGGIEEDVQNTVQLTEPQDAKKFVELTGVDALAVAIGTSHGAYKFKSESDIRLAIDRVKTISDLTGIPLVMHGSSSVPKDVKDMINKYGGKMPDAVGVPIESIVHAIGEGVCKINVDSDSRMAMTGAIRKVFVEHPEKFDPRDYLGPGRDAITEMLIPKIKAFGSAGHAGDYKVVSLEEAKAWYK
#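 Giardia FBPA (40 nM reagent) was preincubated 10 min at RT with compound (up to 57.5 uM final), then substrate plus GAPDH/TPI/NAD/arsenate coupling system with diaphorase/resazurin was added; resorufin fluorescence (525/598 nm) was read after 20 min.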
# NS1 function inh – qHTS Assay for Inhibitors of Influenza NS1 Protein Function. Potency, µM (top dose mostly 46.1 µM). 270,000 tested, 0.4% active; calls by dose curve; note: actives are rising curves; nearly all actives have a fitted effect of over 50% in size
#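 Recovery from NS1-induced slow growth read by OD600 in budding yeast switched to galactose assay medium (pH 6.0, -URA) at 1:100 dilution. Compound 23 nl per well; the matching strain lacking NS1 serves as control.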
# LmPK inh – qHTS Assay for Inhibitors of Leishmania Mexicana Pyruvate Kinase (LmPK); Q27686; Potency, µM (doses to about 57.5 µM), hits mostly inhibitors; AID 1721, 2009; 290,000 tested, 0.37% active; purified LmPK, Kinase-Glo ATP luminescence, 1 h
#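 Pyruvate kinase activity monitored as ATP production (luciferase luminescence). Conditions: 0.1 nM enzyme, 0.5 mM PEP, 0.1 mM ADP, 1 h, RT; normalized against uninhibited and no-enzyme wells.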
# AMA1 RON2 block – qHTS for Inhibitors of AMA1-RON; Towards Development of Antimalarial Drug Lead: Primary Screen; Plasmodium falciparum AMA1 (3D7) - RON2 peptide interaction; AlphaScreen AMA1-biotinylated RON2 peptide binding; Potency, µM (titrated, usually from 58.2 µM), usual class: inhibitors; 360,000 tested, 0.2% active; note: nearly all actives have a fitted effect of over 45% in size
#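 AMA1 (3D7) with his tag at 25 nM final met compounds first, then biotinylated RON2 peptide at 25 nM; detection used donor plus acceptor beads, 10 µg/mL apiece, read by AlphaScreen after 30 min at room temperature.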
# A number is an active result; i = inactive; ? = inconclusive; nt = no result shown; [ ] = dose if it differs, or a comment. Compounds with a hit are over-represented: about 1.2% of the library has one in this group of screens. Unless noted, calls come from the whole dose curve; as a rule, active = well fitted curve in the direction sought with a large enough effect; inconclusive = small, poorly fitted or top-dose-only effect, or another doubt; inactive = no such curve, though single readings can be large; an effect the other way counts as inactive or inconclusive.
SMILES,TbPYK inhibitor,Giardia FBPA inh,NS1 function inh,LmPK inh,AMA1 RON2 block
COc1ccc(C2CC(c3ccccc3)Oc3ccc(C(C)(C)C)cc32)cc1 (stereo unspecified),nt,i,nt,nt,nt
CC(C)NC(=O)N1CCCC2(CCN(C(=O)c3ccncc3)CC2)C1,i,i,nt,nt,nt
CN(C)c1ccc(-c2n[nH]c(=S)n2-c2ccccc2)cc1,?,i,nt,i,i
O=c1c(C=NCCN2CCNCC2)c(-c2ccccc2)[nH]n1-c1ccc([N+](=O)[O-])cc1,nt,i,i,i,nt
CCCc1nc2c(=O)n(C)c(=O)nc-2n(C)n1,i,5µM,nt,i,i
Cc1cc2c(NC(=O)Nc3ccccc3)cccc2nn1,i,5µM,i,i,i
Brc1cc2c(cc1CN1CCN(c3ccccc3)CC1)OCCO2,i,i,i,i,7.94µM
COc1ccc(OC)c(S(=O)(=O)N(C)CC(=O)Nc2ccccc2OC)c1,i,i,i,i,i
CCc1[nH]c(=O)c(C#N)c2c1CCCC2,i,i,nt,i,i
O=C(O)c1ccccc1-c1c2cc(I)c(=O)c(I)c-2oc2c(I)c(O)c(I)cc12,i,i,nt,nt,7.94µM
Nc1ccc2nc(CCCCCCc3nc4ccc(N)cc4[nH]3)[nH]c2c1,i,i,i,i,?
COc1cccc2c1Oc1ncccc1N(c1ccc(C(=O)NCc3ccccc3C)s1)C2,i,nt,nt,nt,nt
CO/N=C1/CC2(CC3CC(C/C=C(/C)CC(C)/C=C\C=C4\COC5C(O)C(C)=CC(C(=O)O3)C45O)O2)OC(/C(C)=C/C(C)C)C1C (stereo unspecified),i,nt,nt,nt,nt
COc1cc(N(C)C)ccc1C=c1c2ccccc2n2c1cc(-c1ccccc1)[n+]2C,?,nt,nt,nt,12.6µM
O=C(Nc1cccc(NC(=O)c2ccco2)c1)c1ccc2c(c1)OCCO2,i,i,i,i,i
CN(C)c1ccc(C=c2c3cc([N+](=O)[O-])ccc3n3c2cc(-c2ccccc2)[n+]3C)cc1,?,nt,nt,nt,8.91µM
CN(C)c1cccc(C(=O)OCC(=O)N(C)c2ccccc2)c1,i,i,i,i,i
N[C@H](C(=O)O)c1ccc(C(=O)O)cc1,nt,i,nt,nt,nt
COc1ccc(-c2nc(-c3ccccn3)ncc2S(C)(=O)=O)cc1,i,i,nt,i,i
CC(=O)N[C@H]1[C@@H](O[C@@H](C)C(=O)O)[C@H](O)[C@H](CO)O[C@@H]1O,nt,i,nt,nt,nt
N/C(=N\OC(=O)c1cc([N+](=O)[O-])ccc1Cl)c1ccccn1,i,i,i,i,i
O=C(N=Nc1c(O)[nH]c2ccccc12)c1ccco1,i,i,i,25µM,i
CCC[C@]1(CCc2ccccc2)CC(O)=C([C@H](CC)c2cccc(NS(=O)(=O)c3ccc(C(F)(F)F)cn3)c2)C(=O)O1,i,nt,nt,nt,nt
CCOc1ccc(/C=C2\SC(=S)NC2=O)cc1OC,i,i,i,14µM,i
COC(=O)Cn1cc(/C=N/NC(=O)c2ccc(C#N)cc2F)c2ccccc21,i,i,i,i,i
SMILES,TbPYK inhibitor,Giardia FBPA inh,NS1 function inh,LmPK inh,AMA1 RON2 block
CC(C)NC(=O)c1ccc2c3n(nc2c1)-c1ccccc1CO3,?,i,i,13µM,i
O=C(NCCc1ccccc1)c1ccc(CSc2nc3ccncc3n2Cc2cccc(F)c2)cc1,i,nt,nt,nt,nt
Cc1cc(C(=O)Nc2ccccc2)oc1C,i,nt,i,16µM,i
Cc1cc(C)n2c(Nc3ccc4c(c3)OCCO4)c(-c3ccccn3)nc2n1,i,nt,nt,nt,8.91µM
O=c1c(-c2cccs2)nc2cnc(Oc3ccccc3)nc2n1C1CC1,i,i,nt,nt,nt
S=c1[nH]nc(Cn2c(-c3ccccn3)nc3ccccc32)n1-c1ccc2c(c1)OCCO2,16µM,i,i,?,i
COc1ccc(CNCCC(c2ccc(OC(C)C)cc2)c2ccccc2OC)cc1 (stereo unspecified),i,i,i,i,i
N/C(=N\OC(=O)c1ccc([N+](=O)[O-])cc1Cl)c1ccccn1,?,i,i,18µM,i
O=C(O)CCNc1cc2ccccc2cc1C(=O)O,i,4.5µM,i,i,i
COc1cc(C2CC(=O)c3c([nH]c(C(=O)OC4CCCC4)c3C)C2)cc(OC)c1OC (stereo unspecified),i,nt,nt,nt,nt
O=[N+]([O-])c1ccc(Oc2cccc3cccnc23)c([N+](=O)[O-])c1,i,19.9µM,i,i,i
Cc1ccc(C(=O)O/N=C(\N)c2ccccn2)c(Cl)c1,14µM,i,i,?,i
CCCCCCCN(CC)CCCC(O)c1ccc(NS(C)(=O)=O)cc1 (stereo unspecified),i,nt,nt,nt,nt
CCOc1ccc(CNC(=O)c2ccc(NC(=O)N3CCSc4ncccc43)cc2)cc1,i[15.4 µM],nt,nt,nt,nt
COc1ccc(/C=C2/C(=O)N(c3ccccc3)N=C2C)cc1,i,nt,nt,nt,?
COC(=O)c1ccccc1NC(=O)COC(=O)c1ccccc1N=Nc1ccc(N(C)C)cc1,i,i,i,i,?
CC(C(O)c1ccccc1)N(C)CCOC(c1ccccc1)c1ccccc1 (stereo unspecified),i,nt,nt,nt,nt
O=C1NC(=O)N(c2ccccc2)C(=O)/C1=C\c1ccc([N+](=O)[O-])s1,?,?,i,i,i
COc1ccc(C(=O)Nn2c(SCc3cccc([N+](=O)[O-])c3)nc3ccccc3c2=O)cc1,i,i,?,i,i
Cc1ccc(C)c(-n2c(-c3ccc4c(c3)OCO4)n[nH]c2=S)c1,5µM,i,i,4µM,i
CN(C)[C@H]1C(=O)C(C(N)=O)=C(O)[C@]2(O)C(=O)C3=C(O)c4c(O)cccc4[C@@](C)(O)[C@H]3C[C@@H]12,i,?,nt,nt,nt
Cc1cc2nc3s/c(=C/c4ccc(-c5ccccc5C(=O)O)o4)c(=O)n3c2cc1C,i,i,i,i,i
O=C(Nc1nc2ccccc2s1)c1cnccn1,i,i,i,10µM,i
CCCC(=O)N1CCN(c2ccc(NC(=O)c3cc4ccccc4o3)cc2Cl)CC1,i,10µM,i,i,i
O=C(/C=C\Nc1ccccn1)c1ccccc1,i,i,i,12.6µM,i
SMILES,TbPYK inhibitor,Giardia FBPA inh,NS1 function inh,LmPK inh,AMA1 RON2 block
S=c1[nH]nc(-c2ccc3ncccc3c2)n1-c1ccc2c(c1)OCCO2,3.5µM,i,nt,7.1µM,i
COc1ccccc1OCC#CCN1CCCCCC1,i,?,i,i,?
CCOC(=O)CSc1ccc(-c2nc3ccccc3[nH]2)cn1,i,i,i,?,i
CCN(CC)c1ccc(/C=C2\C(=O)N(c3nnc(C)c(=O)[nH]3)N=C2C)cc1,i,?,i,i,14µM
COc1cc2c(cc1OC)[C@@H](Cc1cc(OC)c(OC)c(OC)c1)[N@+](C)(CCCOC(=O)CC/C=C/CCC(=O)OCCC[N@+]1(C)CCc3cc(OC)c(OC)cc3[C@H]1Cc1cc(OC)c(OC)c(OC)c1)CC2,i,nt,nt,nt,nt
Cc1ccc2c(c1C)NC(C(=O)O)C1CC=CC21 (stereo unspecified),?,i,i,i,12µM

# Screening results as filed in PubChem BioAssay.
